This is an account of results in PubChem BioAssay (Tox21).

For assay [1], the target named is Thyrotropin receptor (Homo sapiens) (UniProt P16473). As to the kind of experiment: qHTS assay to identify small molecule antagonists of the thyroid stimulating hormone receptor (TSHR) signaling pathway (AID 1259385; calls by dose curve; also: nearly all actives have a fitted effect of over 20% in size). Put shortly: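 TSHR-HEK293 cells were plated and held 18 h at 37C/5% CO2, then given compound plus Ro20-1724 and stimulated with TSH at 1.5 ng/mL final. After 30 min at room temperature, cAMP was detected with cAMP-d2/anti-cAMP-cryptate (1 h) by fluorescence.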
Background: qHTS replaces the single test concentration by a dilution series.

A short description of assay [2]: qHTS assay to identify small molecule agonists of the estrogen receptor alpha (ER-alpha) signaling pathway in the presence of an antagonist - cell viability counter screen (AID 1259386).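 Also: series mostly up to about 92 µM; cells exposed to compounds for 22 h at 37 °C before the viability read; nearly all actives have a fitted effect of over 30% in size.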 Summed up:
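Viability counter screen using VM7Luc4E2 (full-length ER-alpha, four ERE-luciferase). The cells were treated with compounds alongside ICI-182,780 10.0nM for 22hr, and live-cell protease fluorescence was quantified with CellTiter-Fluor.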

For assay [3], the target named is Progesterone receptor (Homo sapiens) (UniProt P06401). Put plainly: qHTS assay to identify small molecule agonists of the progesterone receptor (PR) signaling pathway (AID 1346784; calls by dose curve; also: nearly all actives have a fitted effect of over 30% in size). Summed up: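 PR-UAS-bla HEK 293T cells carrying a UAS-driven beta-lactamase reporter were seeded in medium with 2% charcoal-stripped FBS, preincubated 6 hr at 37C, then exposed to compounds in DMSO for 16 hr; agonism was read by LiveBLAzer B/G FRET fluorescence.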

Assay [4] has the same target. Put plainly: qHTS assay to identify small molecule antagonists of the progesterone receptor (PR) signaling pathway (AID 1346795; active = well fitted inhibition curve with a large enough effect in the signal ratio in the repeat runs, not every such curve was filed as active; the % refers to the signal ratio). Summed up: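 PR-UAS-bla HEK293T cells carrying a UAS-driven beta-lactamase reporter were plated in medium with 2% charcoal-stripped FBS and rested 6 hr at 37C. Compounds were added with 1 nM R5020 (final) for 16 hr, then FRET substrate loaded 2 hr at room temperature.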

Assay [5] can be described thus: qHTS assay to identify small molecule antagonists of the progesterone receptor (PR) signaling pathway - cell viability counter screen (AID 1346798). Also: series mostly up to about 92 µM; nearly all actives have a fitted effect of over 50% in size. Put shortly:
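PR-UAS-bla HEK293T cells in medium with 2% charcoal-stripped FBS were treated with compounds plus R5020 for 16 hr at 37C. Cell viability was then read by CellTiter-Glo luminescence after 30 min at room temperature in the same wells.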

Assay [6] is described as follows: qHTS assay to identify small molecule agonists of the progesterone receptor (PR) signaling pathway - cell viability counter screen (AID 1346799; calls by dose curve; also: nearly all actives have a fitted effect of over 45% in size). Summed up: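 PR-UAS-bla HEK293T cells, 3,000 per well in medium with 2% charcoal-stripped FBS, were preincubated 6 hr at 37C, then exposed to compounds for 16 hr; viability was read as CellTiter-Glo luminescence after 30 min at room temperature.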

Assay [7] in a line: qHTS assay to identify small molecule antagonists of the TGF-beta/Smad signaling pathway - cell viability counter screen (AID 1346824). Also: nearly all actives have a fitted effect of over 50% in size. Summed up:
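SBE-bla HEK 293T cells were plated overnight at 37 C, then given compounds in DMSO plus TGF-beta1 (added as 0.25 ng/mL solution) for 5 hr. After the bla read, CellTiter-Glo was added to the same wells and luminescence read after 30 min at room temperature.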

The nature of assay [8]: qHTS assay to identify small molecule agonists of the TGF-beta/Smad signaling pathway (AID 1346859; active = well fitted activation curve with a large enough effect in the signal ratio in the repeat runs, not every such curve was filed as active; the % refers to the signal ratio; also: series mostly up to about 77 µM). Summed up: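 HEK 293T cells stably carrying a beta-lactamase reporter driven by the Smad binding element were seeded overnight, exposed to DMSO-dissolved compounds for 5 hr at 37 C, 5% CO2, then loaded with FRET substrate for 2 hr at room temperature.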
Assay [9] in a line: Human pregnane X receptor (PXR) small molecule agonists, qHTS cell viability counter screen (AID 1346977). Also: nearly all actives have a fitted effect of over 50% in size. Put shortly: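 PXR-Luc HepG2 cells in medium with 5% charcoal-stripped FBS were pre-incubated 5hr, then exposed to compounds for 24hr at 37C. Viability was read in the same wells by CellTiter-Fluor fluorescence, reagent added after 23hr with a 1hr incubation.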
Assay [10] is described as follows: Caspase-3/7 induction in CHO-K1 cells by small molecules, qHTS cell viability counter screen (AID 1346979). Also: nearly all actives have a fitted effect of over 35% in size. Put shortly: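 Wild-type CHO-K1 cells were seeded at 1,500 per well, rested 5hr at 37 C, then exposed to compounds in DMSO. After 16hr, CellTiter-Fluor reagent was added and fluorescence read 1hr later as the viability measure.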
Assay [11] is described as follows: Caspase-3/7 induction in CHO-K1 cells by small molecules, qHTS assay (AID 1346980). Also: nearly all actives have a fitted effect of over 15% in size. Put shortly:
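Wild-type cells were seeded at 1,500 per well and settled 5 hr at 37 C, 5% CO2, then exposed to DMSO-dissolved compounds for 17 hr. Caspase-Glo 3/7 reagent was added, and luminescence was read after 30min at room temperature.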

Assay [12] is described as follows: Caspase-3/7 induction in HepG2 cells by small molecules, qHTS cell viability counter screen (AID 1346981). Also: series mostly up to about 92 µM; nearly all actives have a fitted effect of over 30% in size. Put shortly:
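Viability determined by CellTiter-Fluor fluorescence in HepG2 wells also used for the luminescent Caspase-Glo 3/7 read. Compounds were present for 16 hr at 37 C, 5% CO2 before reagent addition.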

Assay [13] addresses Nuclear receptor subfamily 1 group I member 2 (Rattus norvegicus) (UniProt Q9R1A7). Put plainly: Rat pregnane X receptor (rPXR) activation by small molecules, qHTS assay (AID 1346983). Also: nearly all actives have a fitted effect of over 20% in size. As to conditions: rPXR luciferase reporter cells, One-Glo luminescence, 24 h; stronger effect = higher value. Put shortly: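 Cell-based rPXR luciferase reporter assay, 2,000 cells per well, rested 5hr at 37 C before compound addition in DMSO, then 24 hr at 37 C. One-Glo reagent was added and luminescence read after 30 min at room temperature.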

Assay [14] deals with Nuclear receptor subfamily 1 group I member 2 (Homo sapiens) (UniProt O75469). As to the kind of experiment: CYP3A4 induction through human pregnane X receptor (PXR) by small molecules, qHTS assay (AID 1346984). Also: nearly all actives have a fitted effect of over 40% in size. Put shortly: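 Readings come from a luciferase reporter: DPX-2 cells, which are HepG2 cotransfected with PXR and a CYP3A4-promoter construct, were exposed to test compounds for 24 h at 37C before One-Glo detection.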

The target is the same in assay [15]. As to the kind of experiment: Human pregnane X receptor (PXR) activation by small molecules, qHTS assay (AID 1346985). Also: nearly all actives have a fitted effect of over 40% in size. Summed up: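 DPX-2 cells (HepG2 co-transfected with a PXR response element and a CYP3A4-promoter luciferase construct) were seeded at 2,000 per well, rested 5 hr at 37C, then exposed to DMSO-dissolved compounds for 24 hr. Activation was read as luciferase luminescence.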

Assay [16] in a line: qHTS assay to identify small molecule agonists of the TGF-beta/Smad signaling pathway - cell viability counter screen (AID 1346829). Also: top concentration of the series differs between compounds; nearly all actives have a fitted effect of over 45% in size. Put shortly:
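Here the cytotoxicity of library compounds is measured in SBE-bla HEK 293T cells treated for 5 hr, using CellTiter-Glo added to wells already read for the beta-lactamase reporter.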

The target in assay [17] is Thyrotropin-releasing hormone receptor (Homo sapiens) (UniProt P34981). As to the kind of experiment: qHTS assay to identify small molecule antagonists of the thyrotropin-releasing hormone receptor (TRHR) signaling pathway (AID 1346877; active = well fitted inhibition curve with a large enough effect in the repeat runs, not every such curve was filed as active; also: series mostly up to about 51 µM). Summed up:
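Following an 18 h incubation at 37 °C and a 2 h calcium dye load, TRHR-HEK293 cells were exposed to compound (5 min, room temperature) and challenged with TRH, 1 nM final.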

For assay [18] the target is unchanged. As to the kind of experiment: qHTS assay to identify small molecule agonists of the thyrotropin-releasing hormone receptor (TRHR) signaling pathway (AID 1346891; calls by dose curve; also: series mostly up to about 58 µM). Put shortly: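 TRHR-expressing HEK293 cells were plated 18 h at 37 °C/5% CO2, loaded with calcium dye 2 h at 37 °C, then given compound in DMSO; fluorescence was read kinetically for 3 min at 1 s intervals.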

A short description of assay [19]: Caspase-3/7 induction in HepG2 cells by small molecules, qHTS assay (AID 1346978). Also: nearly all actives have a fitted effect of over 15% in size. Also: potency is read from the fitted curve at half-maximal effect. Put shortly:
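Wild-type HepG2 cells (2,000/well) were settled 5 h at 37 C, 5% CO2, then exposed to compounds in DMSO for 17 h. Caspase-3/7 activity was read by luminescence 30 min after adding Caspase-Glo 3/7 reagent at room temperature.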

Assay [20] deals with Nuclear receptor subfamily 1 group I member 2 (Homo sapiens) (UniProt O75469). Put plainly: Human pregnane X receptor (PXR) small molecule agonists, qHTS assay (AID 1346982). Also: nearly all actives have a fitted effect of over 35% in size. Also: potency is read from the fitted curve at half-maximal effect. Put shortly:
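Compound-induced hPXR transactivation of a CYP3A4 luciferase reporter was scored in HepG2 PXR-Luc cells over 24 hr at 37 C, 5% CO2, by luminescence.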

Values joined by “and” are separate entries in the source; they are usually repeats but may differ in a detail not shown here. Equal entries are not always repeated. Records with an inconclusive call do not appear. Some compounds were tested as several samples or in several runs, with calls that do not always agree. Active and inactive are the calls of the source. Unless noted, calls follow the shape of the dose curve; as a rule, active = well fitted curve in the direction sought with a large enough effect in the repeat runs; inconclusive = weak or mixed curves; inactive = no such curve, though single readings can be large; an effect the other way counts as inactive or inconclusive.
% is scaled to controls: 0 for no effect and ±100 for the full control effect.

Nuclear receptor subfamily 1 group I member 2 (Rattus norvegicus), sequence (Q9R1A7 whole entry, looked up): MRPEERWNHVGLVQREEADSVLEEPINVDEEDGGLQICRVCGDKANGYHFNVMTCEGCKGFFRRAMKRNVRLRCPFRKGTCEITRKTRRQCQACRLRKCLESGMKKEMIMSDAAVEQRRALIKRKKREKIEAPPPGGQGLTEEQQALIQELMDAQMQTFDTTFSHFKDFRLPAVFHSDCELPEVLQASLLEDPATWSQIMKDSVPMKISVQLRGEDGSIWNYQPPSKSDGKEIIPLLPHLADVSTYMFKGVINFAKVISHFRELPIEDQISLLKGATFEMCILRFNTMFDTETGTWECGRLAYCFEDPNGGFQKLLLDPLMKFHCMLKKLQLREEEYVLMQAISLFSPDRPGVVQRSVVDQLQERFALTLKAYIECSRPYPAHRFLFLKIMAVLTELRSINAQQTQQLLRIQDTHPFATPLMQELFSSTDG
Thyrotropin-releasing hormone receptor (Homo sapiens), sequence (P34981 whole entry, looked up): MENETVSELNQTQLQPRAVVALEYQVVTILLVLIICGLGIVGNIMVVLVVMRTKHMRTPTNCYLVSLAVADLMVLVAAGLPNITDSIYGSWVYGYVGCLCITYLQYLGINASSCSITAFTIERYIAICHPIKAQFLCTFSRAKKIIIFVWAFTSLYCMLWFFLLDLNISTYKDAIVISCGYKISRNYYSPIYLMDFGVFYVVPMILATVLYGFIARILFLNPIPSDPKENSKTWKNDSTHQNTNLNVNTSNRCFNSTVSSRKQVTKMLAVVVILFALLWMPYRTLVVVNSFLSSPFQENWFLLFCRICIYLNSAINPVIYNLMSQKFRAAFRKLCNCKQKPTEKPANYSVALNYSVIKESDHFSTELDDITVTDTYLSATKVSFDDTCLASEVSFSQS
Thyrotropin receptor (Homo sapiens), sequence (P16473 whole entry, looked up): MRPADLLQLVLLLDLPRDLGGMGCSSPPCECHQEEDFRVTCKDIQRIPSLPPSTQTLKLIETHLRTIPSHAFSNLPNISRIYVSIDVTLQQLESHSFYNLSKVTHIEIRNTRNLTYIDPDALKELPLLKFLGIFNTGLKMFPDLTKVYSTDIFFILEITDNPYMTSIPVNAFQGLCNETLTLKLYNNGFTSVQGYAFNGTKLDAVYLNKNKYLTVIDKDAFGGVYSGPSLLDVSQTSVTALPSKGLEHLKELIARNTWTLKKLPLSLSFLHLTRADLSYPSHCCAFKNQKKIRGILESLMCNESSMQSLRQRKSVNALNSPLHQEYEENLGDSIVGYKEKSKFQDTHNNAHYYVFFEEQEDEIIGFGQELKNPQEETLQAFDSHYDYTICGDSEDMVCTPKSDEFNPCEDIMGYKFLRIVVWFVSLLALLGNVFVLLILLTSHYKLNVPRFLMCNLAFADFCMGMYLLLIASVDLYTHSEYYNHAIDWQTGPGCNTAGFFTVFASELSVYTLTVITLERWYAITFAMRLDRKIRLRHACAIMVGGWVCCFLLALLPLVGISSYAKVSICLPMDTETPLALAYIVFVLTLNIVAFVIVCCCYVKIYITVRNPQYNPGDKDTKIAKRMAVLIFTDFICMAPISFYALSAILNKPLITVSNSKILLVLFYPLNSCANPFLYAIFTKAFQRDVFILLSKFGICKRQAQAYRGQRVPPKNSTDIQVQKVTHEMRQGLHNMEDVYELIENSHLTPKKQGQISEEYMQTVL
Nuclear receptor subfamily 1 group I member 2 (Homo sapiens), sequence (O75469 whole entry, looked up): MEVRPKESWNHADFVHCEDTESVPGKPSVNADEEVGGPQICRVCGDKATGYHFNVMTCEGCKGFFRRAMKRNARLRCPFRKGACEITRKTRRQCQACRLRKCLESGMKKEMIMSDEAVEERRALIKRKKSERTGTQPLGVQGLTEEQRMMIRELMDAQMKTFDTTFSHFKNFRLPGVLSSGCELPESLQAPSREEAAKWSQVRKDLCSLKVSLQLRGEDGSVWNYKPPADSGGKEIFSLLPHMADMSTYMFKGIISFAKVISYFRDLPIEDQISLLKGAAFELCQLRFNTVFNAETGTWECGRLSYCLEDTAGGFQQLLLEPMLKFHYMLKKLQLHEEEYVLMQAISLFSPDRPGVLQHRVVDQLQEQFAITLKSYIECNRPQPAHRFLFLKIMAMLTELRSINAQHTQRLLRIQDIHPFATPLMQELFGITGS
Progesterone receptor (Homo sapiens), sequence (P06401 whole entry, looked up): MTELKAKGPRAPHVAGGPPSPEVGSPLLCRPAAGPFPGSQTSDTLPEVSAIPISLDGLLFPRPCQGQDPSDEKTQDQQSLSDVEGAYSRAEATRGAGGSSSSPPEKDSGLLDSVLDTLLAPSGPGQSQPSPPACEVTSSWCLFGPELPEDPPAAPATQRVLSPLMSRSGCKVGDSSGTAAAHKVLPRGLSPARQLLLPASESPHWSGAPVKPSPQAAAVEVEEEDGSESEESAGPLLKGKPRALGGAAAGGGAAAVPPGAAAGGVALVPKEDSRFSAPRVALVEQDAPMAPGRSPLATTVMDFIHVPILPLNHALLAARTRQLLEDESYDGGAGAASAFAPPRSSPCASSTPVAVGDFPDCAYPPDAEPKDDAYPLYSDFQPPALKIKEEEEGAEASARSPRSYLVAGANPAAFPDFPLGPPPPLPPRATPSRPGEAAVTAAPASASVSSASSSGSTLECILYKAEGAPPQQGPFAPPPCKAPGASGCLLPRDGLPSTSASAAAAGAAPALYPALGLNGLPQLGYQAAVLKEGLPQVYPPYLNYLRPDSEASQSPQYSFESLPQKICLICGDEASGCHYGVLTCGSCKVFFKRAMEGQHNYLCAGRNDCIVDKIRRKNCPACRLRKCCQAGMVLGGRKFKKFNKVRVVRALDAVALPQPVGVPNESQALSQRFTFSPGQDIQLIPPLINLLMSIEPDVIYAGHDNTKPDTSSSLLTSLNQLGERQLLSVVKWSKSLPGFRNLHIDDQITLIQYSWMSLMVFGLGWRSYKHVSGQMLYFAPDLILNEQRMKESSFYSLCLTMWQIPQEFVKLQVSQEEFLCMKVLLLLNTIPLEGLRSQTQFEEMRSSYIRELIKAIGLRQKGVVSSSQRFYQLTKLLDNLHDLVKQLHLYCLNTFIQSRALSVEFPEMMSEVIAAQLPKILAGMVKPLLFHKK

Regarding `OC(Cn1cncn1)(Cn1cncn1)c1ccc(F)cc1F`, the result in assay [1], in [4], in assay [7], in assay [8], in assay [11] and in [14] was inactive. Moreover, the Potency result in [2], in assay [3], in assay [5], in [6], in [9] and in [10] was “inactive” each time. The Potency entry in [12] and in [15] was “inactive” throughout. The max activation in assay [13] is -1.17% (inactive).

On to `Cc1ccc(S(=O)(=O)NC(=O)NN2CCCCCC2)cc1`, for which the call in assay [1], in assay [4], in assay [7], in assay [8], in [17] and in assay [18] was inactive. The call in assay [11] was inactive. In addition, the Potency entry in [2], in assay [3], in assay [5], in [6], in assay [16] and in assay [9] was “inactive” each time. Further, the Potency result in assay [19] and in assay [12] was “inactive” in each case.

As to `O=C(O)CCCCC(=O)O`, the outcome in [1], in [4], in assay [7], in assay [8], in assay [17] and in assay [18] was inactive. The call in [11] and in assay [14] was inactive. Besides, the Potency result in assay [2], in [5], in assay [6], in assay [16], in [9] and in [19] was “inactive” throughout. The Potency entry in assay [10], in assay [12], in [20] and in [15] was “inactive” each time. The max activation in assay [13] was -1.24% (inactive).

Turning to `O=c1ccc2ccccc2o1`, the compound was called inactive in assay [1], in assay [4], in assay [7], in assay [8], in assay [11] and in assay [14]. For the same compound, the Potency result in [2], in assay [3], in assay [5], in assay [6], in assay [16] and in assay [9] was “inactive” in each case. The Potency result in assay [19], in assay [12] and in assay [15] was “inactive” each time.

On to `Cn1c(=O)c2[nH]cnc2n(C)c1=O`, for which the result in assay [1], in assay [4], in [7], in assay [8], in [17] and in assay [18] was inactive. In addition, the outcome in assay [11] was inactive. Moreover, the Potency result in [2], in assay [3], in assay [5], in assay [6], in assay [9] and in [19] was “inactive” each time. The Potency entry in [12] is “inactive”.

Consider `CC(C)[C@@H]1CC[C@@H](C)C[C@H]1O`, for which the compound was called inactive in assay [1], in [4], in assay [7], in [8], in [17] and in assay [18]. The compound was called inactive in [11] and in assay [14]. The Potency result in assay [2], in [3], in assay [5], in assay [6], in assay [9] and in assay [12] was “inactive” in each case. Also, in assay [15], the Potency entry was “inactive”. For the same compound, the Potency in [19] was 69.5 µM (active) and inactive; in [20], 31 µM (active) and inactive. Further, in [13], the max activation is -1.21% (inactive).

With `Cc1ccccc1C(OCCN(C)C)c1ccccc1` (centres undefined), the result in assay [1], in [4], in [7], in [8], in assay [17] and in [18] was inactive. Also, the call in assay [11] and in [14] was inactive. Further, the Potency result in assay [2], in assay [3], in assay [6], in [16], in assay [9] and in assay [19] was “inactive” in each case. Besides, the Potency result in assay [12] and in [15] was “inactive” each time. In assay [20], the Potency result is “inactive and 9.69 µM (active)”. For the same compound, the max activation in assay [13] is -0.826% (inactive).

Turning to `Nc1ccc(S(=O)(=O)c2ccc(N)cc2)cc1`, the compound was called inactive in assay [1], in assay [4], in assay [7], in assay [8], in assay [17] and in [18]. Also, in assay [11], the compound was called inactive. The Potency entry in assay [2], in [3], in assay [5], in [6], in assay [16] and in assay [9] was “inactive” each time. Also, the Potency result in assay [19] and in assay [12] was “inactive” in each case.
